Screens deposited in PubChem BioAssay by National Center for Advancing Translational Sciences (NCATS).
Only some compounds are listed: those with a hit (about 18% of all), similar ones and a draw of the others.
LDHA block: qHTS assay for inhibitors of human lactate dehydrogenase; purified LDHA, NADH/diaphorase-resazurin fluorescence; hits give low values; activity change, % (values are at about 110 or 230 µM); L-lactate dehydrogenase A chain (Homo sapiens), P00338; 0.15% of 480,000 active; in the data active = activity change below about -30%; inconclusive = mostly about -25% to -30%;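 note: plate controls were DMSO wells for no effect and wells without enzyme for full effect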
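Enzyme activity of human lactate dehydrogenase 5 (2 nM; 0.06 mM NADH, 0.2 mM pyruvate, 5 min, RT) is measured via a resazurin/diaphorase fluorescence readout of residual NADH.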
IL-1B inflam inh: qHTS for Inhibitors of Inflammasome Signaling: IL-1-beta AlphaLISA Primary Screen; activity change, % at 57.5 µM; 4.7% of 360,000 active; THP-1 LPS/ATP IL-1B secretion, AlphaLISA, 16 h; hits give low values; in the data active = activity change below about -50%; inconclusive = mostly about -30% to -49%
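Secreted IL-1B measured by AlphaLISA bead assay after 16 h compound exposure of THP-1 cells; compounds (final up to 57.5 uM) added 1 h before LPS (250 ng/mL) and ATP (1.25 mM) stimulation; lower signal means less secretion.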
Gal4-VP16 FLuc: VP16 counterscreen qHTS for inhibitors of ROR gamma transcriptional activity. Drosophila S2 Gal4-VP16 UAS-luciferase, luminescence, 20 h. Potency, µM (highest dose often 53.6 µM), for inactives: top-dose activity, negative = inhibition, usual class: inhibitors. 3.5% of 310,000 active;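 note: Gal4-VP16 expression switched on by copper sulfate through the metallothionein promoter; potency is the fitted concentration of half-maximal effect; nearly all actives have a fitted effect of over 50% in size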
DT40 TDP1 CPT: qHTS for Inhibitors of human tyrosyl-DNA phosphodiesterase 1 (TDP1): qHTS in cells in presence of CPT; chicken DT40 Tdp1-/-;hTDP1 cells + 20 nM CPT, ATP luminescence, 48 h; Potency, µM (top dose mostly 46.2 µM), for inactives: at the highest dose activity change, negative = growth inhibition, usual class: inhibitors; 12% of 420,000 active; AID 686979, 2013; note: potency is the fitted concentration of half-maximal effect; nearly all actives have a fitted effect of over 55% in size
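Chicken DT40 Tdp1-/- cells stably complemented with human TDP1 were seeded at 400 cells/well in medium containing 20 nM camptothecin, exposed to pin-transferred compounds, and grown at 37 °C for at least 48 hr. Viability was read as ATP luminescence.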
RORgamma inh: qHTS for inhibitors of ROR gamma transcriptional activity; Nuclear receptor ROR-gamma (Mus musculus), P51450; Drosophila S2 Gal4-RORgamma UAS-luciferase reporter, 20 h; Potency, µM (top dose mostly 53.6 µM), for inactives: at the highest dose activity change, negative = inhibition, actives largely listed as inhibitors; 5.4% of 310,000 active; note: potency is the fitted concentration of half-maximal effect; nearly all actives have a fitted effect of over 60% in size
Target sequence (P51450 whole entry, looked up, the tested form may be a part): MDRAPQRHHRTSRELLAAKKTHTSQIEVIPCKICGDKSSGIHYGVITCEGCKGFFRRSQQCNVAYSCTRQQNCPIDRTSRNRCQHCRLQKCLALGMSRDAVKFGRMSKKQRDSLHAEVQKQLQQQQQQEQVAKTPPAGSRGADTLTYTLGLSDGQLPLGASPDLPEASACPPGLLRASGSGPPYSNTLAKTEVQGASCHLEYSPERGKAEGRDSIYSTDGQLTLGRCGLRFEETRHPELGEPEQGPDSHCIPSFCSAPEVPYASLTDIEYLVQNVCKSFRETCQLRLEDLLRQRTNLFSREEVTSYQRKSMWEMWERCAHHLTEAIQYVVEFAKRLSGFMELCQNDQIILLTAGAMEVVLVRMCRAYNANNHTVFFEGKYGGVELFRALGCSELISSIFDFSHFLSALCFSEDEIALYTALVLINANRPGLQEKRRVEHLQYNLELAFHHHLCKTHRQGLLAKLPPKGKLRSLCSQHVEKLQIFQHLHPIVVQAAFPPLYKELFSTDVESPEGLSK
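A Gal4/UAS one-hybrid system in insect cells: metallothionein-promoter Gal4–ROR gamma fusion plus Photinus luciferase reporter. Copper sulfate 700 uM final, 20 hr ambient incubation, luminescent detection after 10 min with reagent.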
TDP1 cell noCPT: qHTS for Inhibitors of human tyrosyl-DNA phosphodiesterase 1 (TDP1): qHTS in cells in absence of CPT; Potency, µM (titrated, usually from 46.2 µM), inactives show at the highest dose activity change, negative = growth inhibition, most hits filed as inhibitors; DT40 Tdp1-/- hTDP1 cells, no CPT, ATP luminescence, 48 h; AID 686978, 2013; 15% of 420,000 active; note: potency is the fitted concentration of half-maximal effect; nearly all actives have a fitted effect of over 55% in size
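A cellular qHTS used chicken DT40 cells lacking endogenous Tdp1 but carrying stably transfected human TDP1. Compounds were applied without camptothecin, and cell growth kinetics were judged by ATP-dependent luminescence after ≥48 hr.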
* = called active by the depositor; ? = inconclusive; . = no result given; ! = a repeat was not active; [ ] = another dose, or the depositor's remark. Unless noted, calls come from the whole dose curve; as a rule, active = well fitted curve in the direction sought with a large enough effect; inconclusive = small, poorly fitted or top-dose-only effect, or another doubt; inactive = no such curve, though single readings can be large; an effect the other way counts as inactive or inconclusive. Unless noted, % is set by controls: 0 for no effect and ±100 for the full control effect.

SMILES	LDHA block	IL-1B inflam inh	Gal4-VP16 FLuc	DT40 TDP1 CPT	RORgamma inh	TDP1 cell noCPT
CON(C)c1nc(OCCNC(=O)COc2ccc(Cl)cc2C)nc(N(C)C)n1	-2	-2	-2%	8.2µM*	0%	8.2µM*
O=C(NCc1ccc2c(c1)OCCO2)N1CCN(S(=O)(=O)c2cccc(Cl)c2Cl)CC1	3	.	.	.	.	.
COc1ccc(C2(C)NC(=O)N(CC(=O)c3cc(C)n(C4CC4)c3C)C2=O)cc1OC (stereo unspecified)	-10	7	.	18µM*	.	13µM*
CC(=O)Nc1ccc(NC(=O)CC2C(=O)Nc3nc(C)nn32)cc1 (stereo unspecified)	-2	.	.	.	.	.
Cc1ccccc1OCCn1c(=N)n(C(C)C)c2ccccc21	-9	.	.	8.2µM*	.	6.5µM*
CC1(C)N=C(N)N=C(N)N1c1ccc(CCCCc2ccccc2)cc1	-5	?	.	0.65µM*	.	0.37µM*
CC(=O)c1cnn(-c2cc(NC3CCCC3)nc(-c3ccccc3)n2)c1C	1	.	.	.	.	.
COc1cc(CNC(=O)Nc2nc(C(N)c3ccccc3)cs2)cc(OC)c1OC (stereo unspecified)	1	-21	.	4%	.	-20%
CCOC(=O)C1CCCN(S(=O)(=O)c2ccc3c4c2CC(=O)N4CC(C)S3)C1 (stereo unspecified)	10	16	0%	?	7%	18µM*
CCOC(=O)N1CCN(CC(=O)Nc2oc3ccccc3c(=O)c2-c2ccc(C)cc2)CC1	-2	.	.	.	.	.
CCCCN(C)C(=O)c1sc2nc(C(C)(C)C)nc(C)c2c1C	2	.	.	.	.	.
Cc1oc(-c2ccc(C(=O)NCc3ccccc3)cc2)nc1CN1CCc2ccccc21	2	.	.	?	.	21µM*
CCN(CC)c1ccc(/C=N/NC(=O)c2ccc([N+](=O)[O-])cc2)cc1	-3	1	-4%	-12%	-13%	-8%
C=CCOn1c(=O)c(-c2ccc(OC)c(OC)c2)[n+]([O-])c2ccccc21	2	5	12%	?	27%	?
CCS(=O)(=O)c1ccc(-c2csc(-c3ccccc3Cl)n2)c(Cl)c1Cl	-8	-25	3%[0.365 µM]	?	11%	23µM*
Cc1ccc2c(COC(=O)Cc3n[nH]c(=O)c4ccccc34)cc(=O)oc2c1	8	.	.	.	.	.
CC(C)CNc1oc(/C=C/c2cccs2)nc1C#N	-1	.	.	.	.	.
COc1ccc(NS(=O)(=O)c2ccc(N3CCOCC3)c(NC(=O)c3cccc(F)c3)c2)cc1	-4	-29	0%	9.2µM*	-1%	8.2µM*
S=C(c1ccc(N2CCCC2)c(Br)c1)N1CCCCC1	-6	-14	-22%	21µM*	20µM*	23µM*
Cc1[nH]c2ccccc2c1C1(O)C(=O)N(Cc2ccc(Cl)cc2)c2ccccc21 (stereo unspecified)	0	.	.	5.8µM*	.	5.2µM*
COc1ccc(N2C(=O)C(C)CS2(=O)=O)cc1S(=O)(=O)N(C)CCc1ccncc1 (stereo unspecified)	-2	.	.	.	.	.
COc1cc(C(=O)NCCCN2CCCC2=O)cc(Br)c1OCc1ccccc1	-4	6	.	?	.	18µM*
C[n+]1c2n(c3ccccc31)N=C(c1ccc(Cl)cc1)CS2	-3	-74*	-3%[0.365 µM]	1.2µM*	7%	0.92µM*
COc1cc(CNCc2ccccn2)ccc1OCC(N)=O	-14	10	-8%	5%	?	-10%
O=C(OCc1ccccc1)N1CCC2CC1c1c(Cl)cccc12 (stereo unspecified)	0	-9	.	?	.	18µM*
SMILES	LDHA block	IL-1B inflam inh	Gal4-VP16 FLuc	DT40 TDP1 CPT	RORgamma inh	TDP1 cell noCPT
CCOc1ccc(NC(=S)N2CCC(c3nc4ccccc4[nH]3)CC2)cc1	0	-18	-9%	2%	-1%	1%
CCCC(=O)NC(=S)Nc1ccc(N2CCN(C(=O)c3cccs3)CC2)cc1	1	-85*	?	16µM*	7.9µM*	15µM*
O=C(Nc1cccnc1)c1ccccc1F	-6	-14	1%	-3%	23%	1%
Cc1cc(C)cc(Nc2nc(NC3CCCCCC3)nc3c2cnn3-c2ccccc2)c1	7	.	.	.	.	.
CN(C)c1ccc(/C=C/c2cc[n+](C)c3ccc4ccccc4c23)cc1	7	.	.	0.089µM*	.	?
CCOC(=O)[C@]12CCCC=C1N(CCC1=CCCCC1)C(=O)[C@H](CC(=O)NCc1cccc3ccccc13)C2	1	13	.	?	.	16µM*
O=C(CSc1nc2ccccc2s1)NCCOc1ccccc1	0	13	?	-19%	?	-2%
COc1ccc(Nc2nc(C)c(-c3ccccc3)s2)cc1	-5	-25	?	?	11µM*	?
CCOC(=O)c1c(C)n(C)c2c1cc(OC(C)=O)c1ccccc12	-9	29	-6%	1%	15%	?
Cc1nc2ccccc2nc1CS(=O)(=O)CC(=O)NC1CCCC1	1	.	.	.	.	.
CC(C)CCC1(C)NC(=O)N(Cc2cc(F)cc3cccnc23)C1=O (stereo unspecified)	-20	.	.	.	.	.
C=CCn1c(-c2ccc(OC)c(OC)c2)n[nH]c1=S	-3	-2	?	-4%	3.2µM*	1%
CCOc1ccc(/C=C/C(=O)Nc2cccc(C(C)=O)c2)cc1	-8	-2	4.5µM*	-85%	1.1µM*	0.58µM*
O=C1CCCc2nccc(-c3ccccc3)c21	-7	.	.	.	.	.
O=c1c2ccccc2[nH]c(=S)n1Cc1cccs1	-10	0	3.2µM*	8%	1.6µM*	-24%
COc1cc(CCC(=O)Nc2ccc(C)c(S(=O)(=O)N(C)C)c2)cc(OC)c1OC	-1	5	-5%	15µM*	3%	21µM*
